Molecules are shown by their SMILES. The panel holds about 83,000 compounds, 20% with a hit somewhere; the sample as a whole holds those more often.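 Testing used 96-well plates and a 48-hour single-concentration exposure. Example: -40 means 40% of the starting cells died.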 Values without a mark were called inactive. Active and inactive are the calls of the source. The calls were made as follows: active = growth percent below 10; inactive = the rest.

Among the test systems are EKVX NSCLC; SN12C renal; UO-31 renal; ACHN renal; CAKI-1 renal; A498 renal; CCRF-CEM leukemia; MOLT-4 leukemia; RPMI-8226 leukemia; OVCAR-8 ovarian; OVCAR-5 ovarian; OVCAR-4 ovarian; SK-OV-3 ovarian; IGROV1 ovarian; OVCAR-3 ovarian; HS 578T breast; NCI/ADR-RES ovarian; T-47D breast; SR leukemia.
Holding throughout (assay): NCI-60 one-dose screen, 48 h (100 = growth as untreated, 0 = no growth, -100 = all killed)
Common to all, as to details: 10 µM unless noted

On to `COc1ccc(-c2nc3ccc(-c4nnc(SCC(=O)Nc5ccc(C(=O)/C=C/c6ccccc6)cc5)o4)cc3[nH]2)cc1OC`, for which the growth was 104% in the assay with EKVX NSCLC; 94.8% in the assay with SN12C renal; 88.5% in the assay with UO-31 renal; 96.3% in the assay with ACHN renal; 97% with CAKI-1 renal; 112% in the assay with A498 renal. Moreover, the growth in the assay on CCRF-CEM leukemia is 88.4%; in the assay on MOLT-4 leukemia, 80.5%; in the assay on RPMI-8226 leukemia it was 64%; in the assay with OVCAR-8 ovarian it was 104%; in the assay on OVCAR-5 ovarian it was 99.4%; with OVCAR-4 ovarian, 109%. The growth was 117% in the assay with SK-OV-3 ovarian; 96.4% with IGROV1 ovarian; 114% in the assay with OVCAR-3 ovarian; 96.1% in the assay with HS 578T breast; 110% in the assay on NCI/ADR-RES ovarian; 86.9% with T-47D breast.

For the compound `COc1cc2nc(-c3ccc(C)cc3)cc(OCCCNCC3CCCO3)c2cc1OC` (stereo not given), the growth is 73.4% with EKVX NSCLC; 57.3% in the assay on SN12C renal; 72% with UO-31 renal; 65.7% in the assay with ACHN renal; 24.6% with CAKI-1 renal; 46.9% in the assay with A498 renal. The growth with CCRF-CEM leukemia is 73.4%; in the assay with MOLT-4 leukemia, 71.9%; in the assay with SR leukemia, 41.1%; in the assay with RPMI-8226 leukemia it was 24.1%; in the assay with OVCAR-8 ovarian, 46.8%; with OVCAR-5 ovarian it was 56.7%. For the same compound, the growth with OVCAR-4 ovarian was 89.8%; in the assay on SK-OV-3 ovarian it was 113%; in the assay with IGROV1 ovarian, 49.1%; with OVCAR-3 ovarian, 101%; in the assay on HS 578T breast, 84.3%; in the assay with NCI/ADR-RES ovarian, 54.8%. Also, the growth in the assay with T-47D breast was 66%.

Regarding `CCN1CCN(S(=O)(=O)c2oc(-c3ccc(Cl)cc3)nc2C#N)CC1`, the growth was 95.6% with EKVX NSCLC; 78.7% in the assay with SN12C renal; 33.2% in the assay with UO-31 renal; -86.6% (active) in the assay with ACHN renal; 65% with CAKI-1 renal; 93.2% in the assay with A498 renal. The growth is 2.3% (active) with CCRF-CEM leukemia; 0.374% (active) in the assay with MOLT-4 leukemia; 29% in the assay with RPMI-8226 leukemia; 85% in the assay with OVCAR-8 ovarian; 94.8% in the assay on OVCAR-5 ovarian; 105% in the assay with OVCAR-4 ovarian. Further, the growth with SK-OV-3 ovarian was 129%; in the assay on IGROV1 ovarian, 7.89% (active); with OVCAR-3 ovarian it was 41.8%; in the assay with HS 578T breast, 105%; in the assay with NCI/ADR-RES ovarian, 96%; in the assay with T-47D breast, 7.45% (active).

With `Cc1[nH]nc2ncc(C#Cc3cncc(C(=O)Nc4ccc(CN5CCN(C)CC5)c(C(F)(F)F)c4)c3)cc12`, the growth in the assay with EKVX NSCLC was 54.9%; in the assay with SN12C renal, 7.71% (active); in the assay on UO-31 renal, -6.87% (active); in the assay with ACHN renal, 4.36% (active); in the assay on CAKI-1 renal, -27.9% (active); in the assay on A498 renal it was -17.7% (active). The growth in the assay with CCRF-CEM leukemia is 20.9%; in the assay with MOLT-4 leukemia, 20.4%; in the assay on SR leukemia, 19.6%; in the assay with RPMI-8226 leukemia, 29.9%; in the assay with OVCAR-8 ovarian, 37.8%; in the assay with OVCAR-5 ovarian it was 20.5%. Further, the growth was 50.7% in the assay on OVCAR-4 ovarian; 0.879% (active) in the assay with SK-OV-3 ovarian; 1.84% (active) with IGROV1 ovarian; 37.8% in the assay on OVCAR-3 ovarian; 9.15% (active) with HS 578T breast; 78% with NCI/ADR-RES ovarian. The growth in the assay with T-47D breast is 32.6%.

For `CCCSc1nc(Nc2ccc(/C(C)=N\NC(N)=S)cc2)c(C#N)c(-c2ccc(OC)cc2)n1`, the growth in the assay on EKVX NSCLC was 74.8%; in the assay on SN12C renal, 33.5%; in the assay on UO-31 renal it was 28.3%; with ACHN renal, 47.2%; in the assay on CAKI-1 renal, -7.3% (active); in the assay with A498 renal, 101%. For the same compound, the growth is 89.2% in the assay on CCRF-CEM leukemia; 80.4% in the assay with MOLT-4 leukemia; 74.2% with SR leukemia; 71.9% in the assay with RPMI-8226 leukemia; 30.7% with OVCAR-8 ovarian; 94.5% in the assay with OVCAR-5 ovarian. Also, the growth in the assay with OVCAR-4 ovarian is 28%; with SK-OV-3 ovarian, 97.3%; in the assay with IGROV1 ovarian, 81%; in the assay with OVCAR-3 ovarian, 67.3%; in the assay on HS 578T breast it was 25.3%; in the assay with NCI/ADR-RES ovarian it was 56%. For the same compound, in the assay with T-47D breast, the growth is 86.6%.

Turning to `O=C(CCN1C(=O)/C(=C/c2ccccc2)SC1=S)N1CCOCC1`, the growth with EKVX NSCLC was 82.3%; in the assay on SN12C renal it was 81.7%; in the assay on UO-31 renal, 72.9%; in the assay with ACHN renal it was 67%; with CAKI-1 renal it was 88.2%; in the assay with A498 renal, 90.5%. Further, the growth is 49.1% with CCRF-CEM leukemia; 89.4% in the assay on MOLT-4 leukemia; 65.4% in the assay on SR leukemia; 67.7% with RPMI-8226 leukemia; 99.6% in the assay with OVCAR-8 ovarian; 94.8% with OVCAR-5 ovarian. Besides, the growth in the assay with OVCAR-4 ovarian was 101%; in the assay on SK-OV-3 ovarian it was 98.5%; with IGROV1 ovarian, 88.5%; in the assay on OVCAR-3 ovarian, 110%; with HS 578T breast, 100%; with NCI/ADR-RES ovarian, 98.8%. The growth in the assay on T-47D breast was 65.7%.

On to `CN(C)CCCNc1c2ccc(Cl)cc2nc2c1oc1ccc(Cl)cc12`, for which the growth with EKVX NSCLC is 44.4%; in the assay on SN12C renal, -74.4% (active); with UO-31 renal, 45.2%; in the assay with ACHN renal, -96.8% (active); in the assay with CAKI-1 renal, -85% (active); in the assay with A498 renal, 37.9%. Moreover, the growth in the assay with CCRF-CEM leukemia was 2.17% (active); in the assay on MOLT-4 leukemia it was -4.89% (active); in the assay with SR leukemia, -12.3% (active); with RPMI-8226 leukemia it was -27.2% (active); with OVCAR-8 ovarian, -78.6% (active); with OVCAR-5 ovarian it was -7.04% (active). Also, the growth is 0.544% (active) in the assay on OVCAR-4 ovarian; 60.5% in the assay on SK-OV-3 ovarian; -64.3% (active) in the assay on IGROV1 ovarian; -52.6% (active) in the assay with OVCAR-3 ovarian; 60.9% in the assay on HS 578T breast; 2.92% (active) in the assay on NCI/ADR-RES ovarian. Further, the growth in the assay on T-47D breast was 84.4%.

Regarding `O=C(c1ccc(O)cc1)C1[C@H](c2ccc(Cl)cc2)[C@@H](c2ccccc2)NC12C(=O)Nc1ccc(Cl)cc12` (stereo not given in full), the growth was 48.1% with EKVX NSCLC; -1.78% (active) with SN12C renal; 35.4% in the assay on UO-31 renal; 16.8% in the assay on ACHN renal; 29.5% in the assay on CAKI-1 renal; 50.8% with A498 renal. Also, the growth was 40.4% in the assay with CCRF-CEM leukemia; 10.3% in the assay on MOLT-4 leukemia; 9.52% (active) in the assay on SR leukemia; 26.4% with RPMI-8226 leukemia; 47.7% with OVCAR-8 ovarian; 68.8% in the assay on OVCAR-5 ovarian. Also, the growth was 47.1% with OVCAR-4 ovarian; 94.6% in the assay on SK-OV-3 ovarian; 38.9% with IGROV1 ovarian; 33.1% with OVCAR-3 ovarian; 60.5% with HS 578T breast; 36.2% in the assay on NCI/ADR-RES ovarian. In the assay on T-47D breast, the growth was 31.4%.

These data come from PubChem BioAssay (NCI).
